Source: PubChem BioAssay (NCATS)
Results filed as inconclusive are left out. Calls of active or inactive are those of the source. Calls follow the shape of the dose curve; as a rule, active = well fitted inhibition curve with a large enough effect; inconclusive = small, poorly fitted or top-dose-only effect; inactive = flat fitted curve, though single readings scatter.

system: PC49; test: qHTS profiling for inhibitors of Plasmodium falciparum proliferation (AID 504749); also: nearly all actives have a fitted effect of over 60% in size;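 as to activity, negative = inhibition: 0% = DMSO vehicle and full inhibition = artemisinin control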; details: P. falciparum in erythrocytes, SYBR Green DNA, 72 h; series mostly up to 28.7 µM; activity, negative = inhibition: at the top concentration
In short: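 Fluorescence of SYBR Green-bound parasite DNA, read at 485/535 nm, served as the growth measure. Infected erythrocytes were cultured with compound 72 h; artemisinin (0.29 uM) and DMSO wells defined the normalization range.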
Potency is read from the fitted curve at half-maximal effect.

Compound	activity, negative = inhibition	Potency
CC(=O)Nc1ccc(OC(C)=O)cc1	14.1% (inactive)	–
CC(C)(C)c1ccc2c(S(=O)(=O)O)c(C(C)(C)C)ccc2c1	7.41% (inactive)	–
CCCCCCCCCCCCOCCCN	10.3% (inactive)	–
COC(=O)C(CN)c1c[nH]c2ccc(OC)cc12 (centres undefined)	2.87% (inactive)	–
CC1(C)S[C@@H]2[C@H](NC(=O)C3(N)CCCCC3)C(=O)N2[C@H]1C(=O)O	1.12% (inactive)	–
FC(F)(F)C(F)(F)C(F)(F)C(F)(F)C(F)(F)C(F)(F)F	-3.99% (inactive)	–
CCCCO	16.7% (inactive)	–
CCOC(=O)c1c[nH]c2cc(OCC(C)C)c(OCC(C)C)cc2c1=O	–	141 nM (active)
CCN(CC)CCOc1ccc2nc(N(C)C)sc2c1	-11.3% (inactive)	–
OCl	22.3% (inactive)	–
COC(=O)CC[C@H](N)C(=O)O	5.46% (inactive)	–
COc1cc(S(C)=O)ccc1-c1nc2ncccc2[nH]1 (centres undefined)	-15.9% (inactive)	–
O=C(O)Cc1nn(Cc2ccc(Br)cc2F)c(=O)c2ccccc12	3.96% (inactive)	–
O=C(O)/C=C/c1ccccc1	13.8% (inactive)	–
Cc1cccc(C)c1NC(=O)NC1=CCCN1C	4.12% (inactive)	–
NCC[C@H](O)C(=O)N[C@@H]1C[C@H](N)[C@@H](O[C@H]2O[C@H](CN)[C@@H](O)[C@H](O)[C@H]2O)[C@H](O)[C@H]1O[C@H]1O[C@H](CO)[C@@H](O)[C@H](N)[C@H]1O	4.69% (inactive)	–
CC1=CC(=O)NS(=O)(=O)O1	-2.84% (inactive)	–
O=C(O)[C@H]1C(=CCO)O[C@H]2CC(=O)N12	4.3% (inactive)	–
CCC(Cc1c(I)cc(I)c(O)c1I)C(=O)O (centres undefined)	-10% (inactive)	–
CCCCC[C@H](O)/C=C/[C@@H]1[C@H]2C/C(=C/CCCC(=O)O)O[C@H]2C[C@H]1O	-0.926% (inactive)	–

Compound	activity, negative = inhibition	Potency
FCOC(C(F)(F)F)C(F)(F)F	2.91% (inactive)	–
C=Cc1ccc(S(=O)(=O)O)cc1	12.9% (inactive)	–
CC12CCC(C[N+](C)(CCC[N+](C)(C)C)C1)C2(C)C (centres undefined)	1.09% (inactive)	–
CC1CC(OC(=O)C(O)c2ccccc2)CC(C)(C)C1 (centres undefined)	14.1% (inactive)	–
CC/C(=C(/CC)c1ccc(OP(=O)(O)O)cc1)c1ccc(OP(=O)(O)O)cc1	8.47% (inactive)	–
O=C(NNCNNC(=O)c1ccncc1)c1ccncc1	0.476% (inactive)	–
CC(C)c1ncc([N+](=O)[O-])n1C	-3.32% (inactive)	–
CC(C)CCC[C@@H](C)[C@H]1CC[C@H]2[C@@H]3CC[C@@H]4C[C@H](O)CC[C@]4(C)[C@H]3CC[C@]12C	-0.89% (inactive)	–
Cc1ccc(S(=O)(=O)NCl)cc1	10.1% (inactive)	–
CC(/C=C/C=C(\C)C(=O)O[C@@H]1O[C@H](CO[C@@H]2O[C@H](CO)[C@@H](O)[C@H](O)[C@H]2O)[C@@H](O)[C@H](O)[C@H]1O)=C\C=C\C=C(C)\C=C\C=C(/C)C(=O)O[C@@H]1O[C@H](CO[C@@H]2O[C@H](CO)[C@@H](O)[C@H](O)[C@H]2O)[C@@H](O)[C@H](O)[C@H]1O	5.63% (inactive)	–
CCCCCCCCCCCCCCCCCC(=O)OCC(C)O (centres undefined)	7.02% (inactive)	–
CC(C)(Oc1ccc(C2CCCc3ccccc32)cc1)C(=O)O (centres undefined)	2.01% (inactive)	–
CO	10.4% (inactive)	–
O=C(O)/C=C/C(=O)Nc1ccc(S(=O)(=O)Nc2nccs2)cc1	-0.689% (inactive)	–
N[C@H](CC(=O)O)C(=O)O	10.5% (inactive)	–
CCCc1ccc(C(=O)O)cc1	8.18% (inactive)	–
O=S(=O)(O)CC(S)CS (centres undefined)	10% (inactive)	–
O=c1[nH]c(=O)n([C@H]2C[C@H](O)[C@@H](CO)O2)cc1/C=C/Br	10.6% (inactive)	–
CN[C@@H]1[C@H](O[C@H]2[C@H](O[C@H]3[C@H](O)[C@@H](O)[C@H](N=C(N)N)[C@@H](O)[C@@H]3N=C(N)N)O[C@@H](C)[C@]2(O)C=O)O[C@@H](CO)[C@H](O)[C@H]1O	10.3% (inactive)	–
